An excerpt weighted towards active compounds, which were near 3.7% of everything screened.
TIM10 inh: growth inhibitors of TIM10 yeast strain | S. cerevisiae TIM10 strain growth, BacTiter-Glo luminescence, 24 h | inhibition, % at 10 µM | hit rate 1.4% among 330,000;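 active = inhibition of 40% or more at the single tested concentration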;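 note: wild-type TIM10 isogenic control strain grown at permissive 25 °C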
Rce1 inh: inhibitors of yeast Ras-converting enzyme | Q03530 | yeast membranes, quenched prenylated peptide cleavage fluorescence | calls only | hit rate 0.27% among 290,000 | AID 2563;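 active = fall in fluorescence gain of 50% or more versus controls, with final raw signal at or below 3038400; inconclusive = same 50% fall but final raw signal above 3038400; inactive = fall in fluorescence gain under 50%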;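 note: plate controls were neutral control wells for no effect and wells lacking membranes for full effect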
Target sequence (Q03530 whole entry, looked up): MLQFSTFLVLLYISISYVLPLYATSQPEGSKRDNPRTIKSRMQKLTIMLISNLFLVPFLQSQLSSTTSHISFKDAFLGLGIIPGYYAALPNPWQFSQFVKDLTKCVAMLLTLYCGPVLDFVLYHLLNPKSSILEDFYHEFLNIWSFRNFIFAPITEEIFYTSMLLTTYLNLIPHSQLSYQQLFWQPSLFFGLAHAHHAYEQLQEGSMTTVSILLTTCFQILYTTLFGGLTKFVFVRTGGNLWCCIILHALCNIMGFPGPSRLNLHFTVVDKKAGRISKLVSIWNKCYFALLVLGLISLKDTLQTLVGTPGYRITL
PfHsp90 set2: inhibits growth of yeast expressing Plasmodium falciparum Hsp90; hit rate 0.32% among 310,000; inhibition, % at 9.4 µM; S. cerevisiae expressing PfHsp90, BacTiter-Glo ATP, 48 h; yeast lacking PDR1 and PDR3 efflux regulators; AID 504621;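 active = every replicate shows inhibition above about 80%, whatever the replicate mean, limit read from the data; inconclusive = mean inhibition reaches the set limit but some replicate falls short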;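 note: 0% = DMSO neutral controls and 100% = 20 µM radicicol positive controls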
tim10-1 inh: growth inhibitors of tim10-1 mutant yeast. inhibition, % at 20 µM. S. cerevisiae tim10-1 ts strain growth, BacTiter-Glo, 24 h. hit rate 2.2% among 330,000;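 active = inhibition of at least 40%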;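 note: mutant grown at 25 °C; 0% = DMSO wells with yeast and 100% = wells holding no yeast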
tim23-1 inh: inhibits growth of tim23-1 mutant yeast | S. cerevisiae tim23-1 growth, BacTiter-Glo luminescence, 24 h | inhibition, % at 20 µM | hit rate 1.3% among 330,000;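 active = growth inhibition of the mutant yeast at or above 50%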;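 note: temperature-sensitive mutant grown at 25 °C; plate controls were DMSO-treated mutant yeast for no effect and medium wells lacking yeast for full effect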
tim10-1 confirm: tim10-1 yeast growth inhibition, confirmed; shares compounds with tim10-1 inh; S. cerevisiae tim10-1 ts strain growth, BacTiter-Glo, 24 h; inhibition, % at 20 µM; hit rate 56% among 7,400;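 active = inhibition of yeast growth at or above a set limit in either of two repeat tests at 20 µM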;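 note: tim10-1 mutant grown at permissive 25 °C to find synthetic lethal compounds; 0% = DMSO yeast wells and 100% = medium wells without yeast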
TIM10 conf: confirmation of TIM10 yeast growth inhibitors. inhibition, % at 10 µM. hit rate 63% among 4,600. AID 463215. shares compounds with TIM10 inh. S. cerevisiae tim10 strain growth, BacTiter-Glo luminescence, 24 h;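 active = inhibition of yeast growth at or above a set limit in either of two replicates at 10 µM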;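 note: this counterscreen used the strain with wild-type TIM10; 0% = yeast with DMSO and 100% = medium wells lacking yeast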
The depositor's hits bear a star; i = inactive; ? = inconclusive; · = no result given; + = active, no number.

SMILES	TIM10 inh	Rce1 inh	PfHsp90 set2	tim10-1 inh	tim23-1 inh	tim10-1 confirm	TIM10 conf
Cc1nc2c3cc(F)ccc3n(Cc3ccccc3)c2s1	48*	i	26	45*	33	36*	37*
FC(F)(F)c1cccc(Cc2noc(CN3CCC(c4ccncc4)CC3)n2)c1	42*	i	-5	44*	45	42*	43*
Cn1c(SCc2c(Cl)cccc2Cl)nnc1-c1cccs1	48*	i	-6	48*	44	35*	34*
O=C(CCCCl)NC(=S)Nc1cc(C(F)(F)F)ccc1N1CCOCC1	57*	·	-21	53*	48	48*	50*
Fc1ccc(-c2cc(-c3ccccc3)nc(-n3cccn3)n2)cc1	59*	i	15	51*	42	46*	46*
Cc1ccc(-c2nc3c(=O)n(C)c4ccccc4c3o2)cc1	58*	i	·	52*	45	31*	64*
CC(=O)c1cccc(NC(=O)c2ccccc2N(Cc2ccccc2)S(C)(=O)=O)c1	12	i	-6	4	23	·	·
Cc1nn(CCC(N)=S)c2nc(-c3cccs3)cc(C(F)(F)F)c12	55*	i	-8	44*	32	41*	41*
CC(C)(C)c1ccccc1NC(=S)NC1CCCCC1	45*	i	-12	43*	37	20	32*
N/C(=N\OC(=O)CCCOc1ccccc1)c1ccccc1	51*	i	-2	44*	41	37*	35*
Cc1ccc(N2C(=O)CC(Sc3ccccc3C(=O)O)C2=O)cc1C (configuration not stated)	43*	i	-21	42*	28	47*	40*
O=c1c2c(n3cnnc3n1-c1ccccc1)-c1ccccc1CC21CCCC1	38	i	-13	39	43	·	·
c1ccc(C(CN2CCOCC2)c2ccccc2)cc1	-3	i	-9	9	-5	·	·
CN(CC(=O)Nc1ccc([N+](=O)[O-])cc1Br)Cc1c(F)cccc1Cl	-35	i	-16	9	14	·	·
COc1cc(CCc2ccccc2)c(C(=O)O)c(O)c1CC=C(C)C	·	·	18	·	·	·	·
Nc1ncc(Br)cc1S(=O)(=O)NC1CCCCC1	8	i	-15	13	26	·	·
COc1cccc2c1nc(C)c1cc(C)oc12	6	i	-16	21	17	·	·
C=CCN(CC=C)S(=O)(=O)c1ccc(NC(=O)COc2ccccc2OC)cc1	42*	·	3	45*	39	32*	-11
CN(C)c1ccc(NC2=C(Cl)C(=O)c3ccccc3C2=O)cc1	68*	i	20	62*	44	63*	60*
Cc1ccc(-c2nnc(Sc3nc4ccccc4o3)c3ccccc23)cc1	48*	i	10	46*	49	30*	38*
Cc1cccc(Oc2cc(NC(=O)c3ccccc3)cc([N+](=O)[O-])c2)c1	53*	i	18	44*	31	36*	2
S=c1[nH]nc(CSc2nc3ccccc3s2)n1C1CCCCC1	49*	i	-93	47*	31	42*	2
O=C(COC(=O)c1ccccn1)Nc1ncc(C(F)(F)F)cc1Cl	-2	i	2	3	9	·	·
CCn1cc(C(=O)NCCC(C)C)c(=O)c2cc(S(=O)(=O)N3CCCCC3)ccc21	-3	i	-5	4	6	·	·
CCN1C(=O)[C@H]2[C@@H](c3ccc(SC4CCCCC4)cc3)N[C@@](CC(C)C)(C(=O)OC)[C@H]2C1=O	17	i	21	6	7	·	·
SMILES	TIM10 inh	Rce1 inh	PfHsp90 set2	tim10-1 inh	tim23-1 inh	tim10-1 confirm	TIM10 conf
Cc1ccc(CN2CCSc3sccc3C2=O)cc1	-25	i	20	-15	16	·	·
COc1cc(C(=O)OCC(=O)c2cc(C)n(C)c2C)cc(OC)c1OC	45*	i	·	42*	38	32	8
COc1cc2c(cc1NS(=O)(=O)N1CCCCC1)oc1ccccc12	44*	i	-33	41*	39	37*	35*
CC1CN(C(=O)CSc2nnc(-c3ccccc3)o2)CC(C)O1 (configuration not stated)	3	i	10	8	13	·	·
Cc1onc(-c2c(Cl)cccc2Cl)c1C(=O)ONC(=O)c1ccccc1	8	i	-7	15	-3	·	·
Cc1ccc(N2C(=O)CC(N3CCN(C)CC3)C2=O)cc1 (configuration not stated)	1	i	·	9	14	·	·
CCc1cccc(CC)c1NC(=S)NCCc1c(C)[nH]c2ccc(C)cc12	46*	i	-10	45*	46	42*	46*
O=C(CN1CCN(S(=O)(=O)c2ccc3ccccc3c2)CC1)Nc1ccc2c(c1)CCC2	53*	i	-48	44*	27	46*	13
Cc1nc(-c2ccccc2)sc1-c1nc(-c2ccncc2)ncc1S(=O)(=O)c1ccccc1	31	i	7	34	16	·	·
Cc1ccc2c(c1)Oc1ccc(NC(=O)CCl)cc1C(=O)N2	50*	i	8	43*	44	30*	33*
C=CCSc1nc2ccccc2n1C(=O)/C=C/c1cc(OC)c(OC)c(OC)c1	43*	i	15	45*	44	49*	41*
COc1ccccc1NC(=O)CSc1nnnn1C1CCCCC1	22	i	3	3	12	·	·
Oc1ccc(/C=N/Nc2ccc(C(F)(F)F)cn2)cc1	48*	i	-27	44*	34	28	30
CC(=O)Nc1ccccc1-c1ccc(C)o1	5	i	5	-1	1	·	·
Cc1ccc(N=Cc2c(O)n(C)c(=O)n(C)c2=O)nc1	43*	+	42	40*	25	17	33*
Cc1nc2ccccn2c1C(=O)/C=C/c1cccc([N+](=O)[O-])c1	52*	i	-55	50*	38	44*	54*
O=C(COc1ccc2ccccc2c1)Nc1ccc(S(=O)(=O)N2CCCCCC2)cc1	46*	i	-11	41*	14	37*	-11
COc1ccc(NC(=O)c2cccc(OC(F)F)c2)cc1Cl	38	i	-2	37	39	·	·
CC(C)c1ccc(NC(=O)Cn2c(=O)oc3ccccc32)cc1	-2	i	-4	19	21	·	·
COc1ccc(-c2nc(-c3ccccc3)nc(N3CCN(C)CC3)c2C#N)cc1	53*	i	-11	45*	50	22	26
Cc1cccc(-n2c(C)nc3cc(C(=O)NCc4ccc5c(c4)OCO5)ccc32)c1	21	i	-19	34	45	·	·
O=[N+]([O-])c1ccc(/C=N/n2cnc3ccccc32)s1	79*	i	105*	49*	40	57*	90*
